The list is not random: actives were taken first. Their share in the collection is about 2.8%.
PME-1 inh – blocks human protein phosphatase methylesterase 1; inhibition, % at 5.9 µM; recombinant PME-1, FP-Rh probe fluorescence polarization; Q9Y570; actives 0.53% (n = 320,000);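 active = inhibition above the campaign mean of all compounds plus 3 SD, cut at about 26% in these data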;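 note: competitive labeling of PME-1 active site by serine hydrolase directed probe; inhibitors block probe labeling so polarization falls and inhibition rises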
PAFAH1B3 inh – PAFAH1B3 (human) inhibition. Q15102. AID 492972. recombinant PAFAH1B3, FP-rhodamine probe, fluorescence polarization. actives 0.28% (n = 340,000). inhibition, % at 3.39 µM;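 active = inhibition above the screen-wide average of all tested compounds plus 3 SD, cut at about 25% in these data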
Target sequence (Q15102 whole entry, looked up): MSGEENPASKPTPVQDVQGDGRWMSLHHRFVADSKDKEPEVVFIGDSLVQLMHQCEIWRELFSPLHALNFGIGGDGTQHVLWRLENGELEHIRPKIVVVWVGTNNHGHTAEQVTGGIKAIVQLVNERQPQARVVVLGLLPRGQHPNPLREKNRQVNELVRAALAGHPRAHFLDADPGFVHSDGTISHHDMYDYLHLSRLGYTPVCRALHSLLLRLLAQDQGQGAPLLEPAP
PAFAH2 inh – inhibitors of human PAFAH2. recombinant PAFAH2, FP-rhodamine activity probe, fluorescence polarization. inhibition, % at 3.39 µM. actives 0.99% (n = 340,000). AID 492956;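 active = inhibition above the mean over all tested compounds plus 3 SD, cut at about 30% in these data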;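 note: inhibitors block probe labeling of enzyme so polarization drops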
Fam108B counter – Fam108B inhibition, counter-screen for RBBP9 inhibitors | recombinant Fam108B, FP-Rh probe fluorescence polarization | inhibition, % at 9.51 µM | actives 0.33% (n = 300,000) | AID 1947;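 active = inhibition above the screen mean inhibition plus 3 SD, computed separately per campaign, cut at about 18% in these data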;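 note: inhibitors lower polarization as less probe binds the enzyme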
PAFAH1B2 inh – PAFAH1B2 (human) inhibition | P68402 | recombinant PAFAH1B2, FP-rhodamine activity probe, fluorescence polarization | inhibition, % at 3.39 µM | actives 1.2% (n = 340,000);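 active = inhibition above the mean of all tested compounds plus 3 SD, cut at about 24% in these data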
pPAFAH inh – inhibitors of human plasma PAF acetylhydrolase (pPAFAH) | inhibition, % at 3.39 µM | actives 1.5% (n = 330,000) | AID 463082 | recombinant pPAFAH, FP-rhodamine probe fluorescence polarization;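 active = inhibition above the mean inhibition across the screen plus 3 SD, cut at about 25% in these data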;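 note: inhibitors block binding of the rhodamine activity-based probe so polarization drops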
Target sequence (Q13093 whole entry, looked up): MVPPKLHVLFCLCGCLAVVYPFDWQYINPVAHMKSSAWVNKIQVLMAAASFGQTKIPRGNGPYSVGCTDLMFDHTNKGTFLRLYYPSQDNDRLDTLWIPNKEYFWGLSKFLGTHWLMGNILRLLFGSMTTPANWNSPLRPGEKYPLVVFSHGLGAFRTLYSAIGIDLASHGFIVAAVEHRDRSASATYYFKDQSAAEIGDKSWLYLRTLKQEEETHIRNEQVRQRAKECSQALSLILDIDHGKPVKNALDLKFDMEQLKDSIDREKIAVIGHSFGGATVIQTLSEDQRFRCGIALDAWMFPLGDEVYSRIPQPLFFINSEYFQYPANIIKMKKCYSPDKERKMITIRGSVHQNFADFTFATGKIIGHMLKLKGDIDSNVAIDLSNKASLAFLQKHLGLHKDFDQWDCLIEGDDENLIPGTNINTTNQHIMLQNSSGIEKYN
Large screens that a line does not name were inactive.

CC1CCc2[nH]c3ccc(C(=O)N(C)CC(=O)Nc4ccc(F)cc4)cc3c2C1 (centres undefined)	PAFAH2 inh 49, PAFAH1B2 inh 39
COc1ccc(CCNS(=O)(=O)c2ccc(-n3cnnn3)cc2)cc1OC	none
CCOc1ccc(NS(=O)(=O)c2ccc(C(=O)N3CCCC3)cc2)cc1	pPAFAH inh 25
COC(=O)c1sccc1NC(=O)CSc1ccc(Cl)cc1	PAFAH1B2 inh 29
Cc1nc2sc3c(c2c(=O)o1)CC(C)(C)OC3	none
COc1cc(C(C(=O)NC2CCCC2)N(C(=O)c2snc(C(N)=O)c2N)c2ccccc2)cc(OC)c1OC (centres undefined)	none
CN(c1ccccc1)S(=O)(=O)c1cccc(NC(=O)CN2CCc3ccccc3C2)c1	none
O=C1/C(=C\c2ccco2)SC(=S)N1Cc1ccccc1	pPAFAH inh 25
CC(C(=O)Nc1ccccc1-c1ccccc1)N1CCN(S(=O)(=O)c2ccccc2)CC1 (centres undefined)	PAFAH1B2 inh 31
O=C(NNC(=O)c1ccccc1F)c1cccc(-n2cccc2)c1	pPAFAH inh 26
CCCC(NC(=O)COc1cc2c(c3oc(=O)cc(C)c13)CCC(C)(C)O2)C(=O)O (centres undefined)	none
CC(C)c1ccc(NC(=O)C2CCCCC2C(=O)O)cc1 (centres undefined)	none
O=C(/C=C/c1ccoc1)c1ccccc1O	none
Cc1nnc(SCC(=O)NC2CCCCCC2)n1C(C)C	none
O=c1ccc2[n+]([O-])c3ccc(O)cc3oc-2c1	PAFAH1B3 inh 149.5, PAFAH2 inh 154.8, PAFAH1B2 inh 136.3 (no result: PME-1 inh, Fam108B counter, pPAFAH inh)
Cc1cc(C)cc(NC(=O)COC(=O)CCC2CCCC2)c1	none (no result: Fam108B counter)
O=[N+]([O-])c1ccccc1/C=C/C=N/n1c(-c2ccc(Cl)cc2)n[nH]c1=S	pPAFAH inh 27
CCCCC1OC23CCCCC2C(C#N)(C(=N)O3)C1(C#N)C#N (centres undefined)	PAFAH1B3 inh 26, PAFAH2 inh 36, PAFAH1B2 inh 30
O=C(O)CN1C(=O)/C(=C\c2cccc(OCc3ccc(Cl)cc3)c2)SC1=S	PAFAH1B2 inh 62.2
COc1ccc(N(C(=O)c2ccco2)C(C(=O)NC2CCCC2)c2ccccc2)cc1 (centres undefined)	pPAFAH inh 34
CC(Sc1ccc(Cl)cc1)C(=O)NNC(=O)c1ccccc1O (centres undefined)	PAFAH1B2 inh 28
C=C1C(=O)[C@@]23[C@H](O)C[C@@H]4C(C)(C)CC[C@H](O)[C@@]4(C)[C@@H]2CC[C@@H]1[C@H]3O	PAFAH1B2 inh 86
CCOc1ccccc1/C=C(\C#N)C(=O)Nc1cccc(C(=O)O)c1	PME-1 inh 142
Cc1ccc(S(=O)(=O)Oc2ccc(/C=C3\C(=N)N4N=C(S(C)(=O)=O)SC4=NC3=O)cc2)cc1	PAFAH1B2 inh 59.8
O=C(NN(CC(O)COc1ccccc1)CC(O)COc1ccccc1)c1ccccc1 (centres undefined)	none
Cc1ccc(SCC(=O)OC(C)C(=O)NCc2ccccc2)cc1C (centres undefined)	pPAFAH inh 34
COc1ccc(/C=N/NC(=O)c2ccccc2O)cc1Cn1cc([N+](=O)[O-])cn1	none
COc1ccccc1Nc1nc(-c2sc(N)nc2C)cs1	pPAFAH inh 27
Cc1ccc(NC(=O)C2Cc3ccccc3C(=O)O2)cc1 (centres undefined)	none
O=[N+]([O-])c1cc2no[n+]([O-])c2cc1N1CCCCC1	PAFAH1B3 inh 86.3, PAFAH2 inh 74.0, PAFAH1B2 inh 70.2 (no result: PME-1 inh, Fam108B counter, pPAFAH inh)
Cc1ccc2c(c1)-n1c(nc3cc(F)ccc3c1=O)C(Cc1ccc(O)cc1)NC2=O (centres undefined)	none (no result: PME-1 inh, PAFAH1B3 inh, PAFAH2 inh, Fam108B counter, PAFAH1B2 inh)
COCCN=c1scc(-c2cc(OC)c(OC)c(OC)c2)n1/N=C/c1c(C)[nH]c2ccccc12	PME-1 inh 27
O=C(NNC(=O)C1CC1)c1cc(=O)[nH]c2ccccc12	none (no result: PME-1 inh, Fam108B counter)
Cc1ccc(NCC(O)C(O)C(O)CO)c(N=Nc2ccccc2)c1C (centres undefined)	PME-1 inh 52
Cc1cccc(C(=O)NC(=S)Nc2ccc(N3CCOCC3)cc2)c1	none
COc1ccc(S(=O)(=O)N(C)C[C@@H]2Oc3ccc(NS(C)(=O)=O)cc3C(=O)N([C@@H](C)CO)C[C@H]2C)cc1	none (no result: PME-1 inh, Fam108B counter)
O=C(NCCN1CCOCC1)c1cc2cc([N+](=O)[O-])ccc2s1	none
Cc1ccc(NC(=O)C[n+]2ccn(C3=C([O-])c4ccccc4C3=O)c2)cc1	none
CN(C)S(=O)(=O)c1cccc(NC(=O)COc2ccccc2C(=O)NCc2ccccc2)c1	none (no result: PME-1 inh, Fam108B counter, pPAFAH inh)
O=C(Cc1ccc(Cl)cc1Cl)Nc1cccc(S(=O)(=O)Nc2ccccc2F)c1	pPAFAH inh 27
COc1ccc(CCN(C)Cc2c(O)ccc3cc(Br)ccc23)cc1OC	PAFAH1B2 inh 36.1
O=c1cc(O)nc(SCc2ccccc2)n1-c1ccccc1	none
CCN(CC(=O)NCc1ccc(Cl)cc1)C(=O)COc1cccc(Cl)c1	none
CCS(=O)(=O)N1Cc2ccccc2CC1C(=O)Nc1nnc(SCc2ccc(F)cc2)s1 (centres undefined)	pPAFAH inh 25.2
COc1cccc(NC(=O)COC(=O)CCC2CCCC2)c1	pPAFAH inh 28 (no result: Fam108B counter)
CN1CCN(C(=O)c2cc([N+](=O)[O-])cc([N+](=O)[O-])c2)CC1	none
O=c1oc2c(-c3cccc(F)c3)cc(O)cc2s1	pPAFAH inh 27
NC1=NC(=O)C(=Cc2ccccc2)S1	none (no result: PME-1 inh, Fam108B counter, pPAFAH inh)
CCOc1ccccc1C(=O)NCCNC(=O)c1ccccc1OCC	none
N#Cc1c(Nc2cccc(F)c2)sc2c(O)cc(=O)[nH]c12	pPAFAH inh 25.1 (no result: PAFAH1B3 inh, PAFAH2 inh, PAFAH1B2 inh)
COc1[nH]c(/N=C/c2ccccc2)c(C#N)c1C#N	PAFAH1B3 inh 82, PAFAH2 inh 83, PAFAH1B2 inh 81
Cc1cc(C)c(C#N)c(SCC(=O)Nc2c(C)n(C)n(-c3ccccc3)c2=O)n1	none (no result: PME-1 inh, Fam108B counter)
O=C1C=C(Nc2cccc3cccnc23)c2ccccc2C1=O	pPAFAH inh 34
COc1ccc(C(=O)Nc2cccc([N+](=O)[O-])c2)cc1Br	none
CSc1ccccc1NC(=O)CN1CCN(Cc2ccccc2)CC1	none
CCC(=Cc1ccccc1OC)c1ccncc1	none (no result: PME-1 inh, Fam108B counter, pPAFAH inh)
CCOc1ccc(S(=O)(=O)Nc2cc(SCC(=O)O)c(O)c3ccccc23)cc1	none (no result: PME-1 inh, Fam108B counter, pPAFAH inh)
O=C(Nc1ccc2c(c1)CN(Cc1ccccc1O)CC2)C1CCCO1 (centres undefined)	none
N/C(=N\OC(=O)CCCc1ccccc1)c1cccc([N+](=O)[O-])c1	PAFAH1B2 inh 25.7
CCn1c(=O)c2cc(C(=O)Nc3ccc(OC)cc3OC)sc2c2ccccc21	PME-1 inh 32
O=C(O)CN1C(=O)/C(=C\c2cccc(OCc3ccc(F)cc3)c2)SC1=S	PAFAH1B2 inh 28.4 (no result: PME-1 inh, Fam108B counter, pPAFAH inh)
COc1ccc(C2=NOC(Cn3nc(C(=O)NCc4cccc(C(F)(F)F)c4)cc3-c3ccccc3)C2)cc1 (centres undefined)	none
O=C1c2cccc3c([N+](=O)[O-])ccc(c23)C(=O)N1O	none

Screening results as filed in PubChem BioAssay.
